Results from PubChem BioAssay (EPA / NIEHS).
Values joined by “and” are separate entries in the source; they are usually repeats but may differ in a detail not shown here. Equal entries are not always repeated. Results filed as inconclusive are left out. Where a structure was tested more than once in an assay, its records may differ in their call. Active and inactive are the calls of the source. How the source made its calls: active means hit-call score of the fitted dose curve at least 0.9, where 1 is the maximum; inconclusive means response in the unintended direction; inactive means score below 0.9.

What was measured:
[1] = ATG_M_06_XSP2: Attagene TRANS-FACTORIAL Multi-Species (XSP2) HepG2 Assay for M06 Transcription Factor (Internal Marker) (AID 2283811);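 further: internal background marker reporter mRNA measured by RT-PCR and capillary electrophoresis; hits are increases in signal above the DMSO baseline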
In short: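 HepG2, multiplexed reporter transfection; 24 h dosing; AR stimulated with 3 nM 6-alpha-fluorotestosterone + 1.5 nM norgestrel; RNA → RT-PCR → 6-FAM primer extension → HpaI → CE. Positive direction vs DMSO.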

[2] = tested on: turtle Estrogen Receptor (ERa), gene 101933533; test: ATG_trERa_XSP2: Attagene TRANS-FACTORIAL Multi-Species (XSP2) HepG2 Assay for turtle Estrogen Receptor (ERa) (AID 2283812);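 further: human HepG2 liver cells transiently expressing turtle ERa-Gal4 chimeric receptor; actives raise reporter signal above DMSO so AC50 reflects agonist activity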
In short: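 HepG2 cells transiently transfected with GAL4-UAS reporter units expressing turtle ERa-Gal4 chimera. Reporter mRNA measured after 24 h dosing by RT-PCR, fluorescent labelling and capillary electrophoresis; gain of signal fitted versus DMSO.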

[3] = target: zebrafish Estrogen Receptor (ER1), esr1 (gene 259252) (UniProt P57717); test: ATG_zfER1_XSP2: Attagene TRANS-FACTORIAL Multi-Species (XSP2) HepG2 Assay for zebrafish Estrogen Receptor (ER1) (AID 2283816)
zebrafish Estrogen Receptor (ER1), esr1 (gene 259252), sequence (P57717 whole entry, looked up, the tested form may be a part): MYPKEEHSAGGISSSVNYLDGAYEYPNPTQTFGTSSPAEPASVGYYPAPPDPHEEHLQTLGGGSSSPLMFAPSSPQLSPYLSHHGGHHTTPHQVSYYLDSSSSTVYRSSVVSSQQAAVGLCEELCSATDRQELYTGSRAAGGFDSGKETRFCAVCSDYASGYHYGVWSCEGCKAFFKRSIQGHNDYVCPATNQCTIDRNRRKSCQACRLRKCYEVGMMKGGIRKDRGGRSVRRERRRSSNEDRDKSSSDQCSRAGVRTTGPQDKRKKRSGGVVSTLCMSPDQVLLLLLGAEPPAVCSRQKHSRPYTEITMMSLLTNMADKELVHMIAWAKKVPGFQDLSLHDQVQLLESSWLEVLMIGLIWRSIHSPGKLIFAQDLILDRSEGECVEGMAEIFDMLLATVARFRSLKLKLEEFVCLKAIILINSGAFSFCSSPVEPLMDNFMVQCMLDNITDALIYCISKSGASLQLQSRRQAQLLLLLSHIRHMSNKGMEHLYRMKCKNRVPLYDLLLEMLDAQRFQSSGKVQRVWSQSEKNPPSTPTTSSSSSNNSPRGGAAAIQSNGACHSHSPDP
In short: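 HepG2 cells transiently transfected with a GAL4-UAS reporter and a chimeric zebrafish ER1-Gal4 construct, dosed 24 h. Reporter mRNA quantified by RT-PCR, labelling, HpaI digestion and capillary electrophoresis, relative to DMSO.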

[4] = target: chicken Estrogen Receptor (ERa), ESR1 (gene 396099) (UniProt P06212); test: ATG_chERa_XSP2: Attagene TRANS-FACTORIAL Multi-Species (XSP2) HepG2 Assay for chicken Estrogen Receptor (ERa) (AID 2283817);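 further: actives raise reporter signal above DMSO so AC50 reflects ER activation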
chicken Estrogen Receptor (ERa), ESR1 (gene 396099), sequence (P06212 whole entry, looked up, the tested form may be a part): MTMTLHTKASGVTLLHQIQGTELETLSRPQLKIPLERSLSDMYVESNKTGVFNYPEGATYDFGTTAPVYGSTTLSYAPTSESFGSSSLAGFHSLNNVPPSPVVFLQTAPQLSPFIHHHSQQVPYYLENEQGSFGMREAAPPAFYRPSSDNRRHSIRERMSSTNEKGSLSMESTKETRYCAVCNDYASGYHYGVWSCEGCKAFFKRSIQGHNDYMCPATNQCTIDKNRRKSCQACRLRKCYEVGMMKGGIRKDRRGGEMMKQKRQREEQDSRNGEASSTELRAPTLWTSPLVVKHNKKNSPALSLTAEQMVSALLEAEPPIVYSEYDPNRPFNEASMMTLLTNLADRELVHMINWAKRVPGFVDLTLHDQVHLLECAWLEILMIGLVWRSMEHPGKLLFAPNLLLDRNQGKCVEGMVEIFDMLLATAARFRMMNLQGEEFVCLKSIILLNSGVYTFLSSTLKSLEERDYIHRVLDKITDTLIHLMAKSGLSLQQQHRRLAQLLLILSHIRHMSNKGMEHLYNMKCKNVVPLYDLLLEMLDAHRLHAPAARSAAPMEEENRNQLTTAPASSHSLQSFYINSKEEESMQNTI
In short: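 Transient MRTU transfection of HepG2 → 24 h chemical dosing → TriZol RNA, oligo(dT) RT → PCR, 6-FAM primer extension, HpaI digest → CE quantitation of chicken ERa-Gal4-driven reporter mRNA. Positive direction vs DMSO.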

[5] = tested on: zebrafish Estrogen Receptor (ER2a), gene 317734; test: ATG_zfER2a_XSP2: Attagene TRANS-FACTORIAL Multi-Species (XSP2) HepG2 Assay for zebrafish Estrogen Receptor (ER2a) (AID 2283818);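 further: hits raise reporter mRNA so AC50 reflects activation of zebrafish ER2a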
In short: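 HepG2 cells transiently transfected with GAL4-UAS reporter units and chimeric zebrafish ER2a-Gal4, exposed 24 h; medium contains 3 nM 6-alpha-fluorotestosterone and 1.5 nM norgestrel. Reporter mRNA quantified by RT-PCR, HpaI digestion, capillary electrophoresis; gain versus DMSO.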

[6] = target: GAL4 Transcription Factor (Internal Marker), GAL4 (gene 855828) (UniProt P04386); test: ATG_GAL4_XSP2: Attagene TRANS-FACTORIAL Multi-Species (XSP2) HepG2 Assay for GAL4 Transcription Factor (Internal Marker) (AID 2283814);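 further: GAL4 reporter mRNA background control in MRTU transfected cells not a receptor target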
GAL4 Transcription Factor (Internal Marker), GAL4 (gene 855828), sequence (P04386 whole entry, looked up, the tested form may be a part): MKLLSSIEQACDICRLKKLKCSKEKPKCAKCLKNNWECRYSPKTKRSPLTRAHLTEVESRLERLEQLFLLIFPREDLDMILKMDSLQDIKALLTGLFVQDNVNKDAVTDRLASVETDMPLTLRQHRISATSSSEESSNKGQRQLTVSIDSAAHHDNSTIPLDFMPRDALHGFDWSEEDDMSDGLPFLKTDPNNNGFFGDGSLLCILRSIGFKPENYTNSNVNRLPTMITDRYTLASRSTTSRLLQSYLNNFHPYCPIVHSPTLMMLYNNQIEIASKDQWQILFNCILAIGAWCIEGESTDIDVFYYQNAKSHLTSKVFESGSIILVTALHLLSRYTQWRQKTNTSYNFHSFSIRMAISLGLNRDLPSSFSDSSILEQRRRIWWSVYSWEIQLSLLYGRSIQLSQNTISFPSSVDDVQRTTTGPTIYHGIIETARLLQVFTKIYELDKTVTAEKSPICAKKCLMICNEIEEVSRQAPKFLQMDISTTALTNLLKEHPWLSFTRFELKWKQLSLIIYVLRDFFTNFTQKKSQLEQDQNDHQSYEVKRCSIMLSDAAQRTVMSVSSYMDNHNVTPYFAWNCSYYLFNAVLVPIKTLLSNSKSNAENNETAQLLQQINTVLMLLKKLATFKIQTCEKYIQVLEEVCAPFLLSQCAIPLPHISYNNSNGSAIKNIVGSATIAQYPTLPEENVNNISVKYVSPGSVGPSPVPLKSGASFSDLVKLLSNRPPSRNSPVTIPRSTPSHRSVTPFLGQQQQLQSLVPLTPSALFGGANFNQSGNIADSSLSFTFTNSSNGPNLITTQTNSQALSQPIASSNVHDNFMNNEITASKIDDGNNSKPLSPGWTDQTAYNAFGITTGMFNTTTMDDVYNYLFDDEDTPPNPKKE
In short: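 HepG2 cells transiently transfected with GAL4-UAS reporter units, stimulated with 3 nM 6-alpha-fluorotestosterone plus 1.5 nM norgestrel, dosed 24 h. Reporter mRNA by RT-PCR/capillary electrophoresis; gain-of-signal fit versus DMSO, background control.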

[7] = tested on: chicken Androgen Receptor (AR), gene 422165; test: ATG_chAR_XSP2: Attagene TRANS-FACTORIAL Multi-Species (XSP2) HepG2 Assay for chicken Androgen Receptor (AR) (AID 2283819);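 further: hits raise reporter mRNA above DMSO so potency is for activation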
In short: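 HepG2 cells transiently transfected with chicken AR–GAL4 chimeric reporter constructs, stimulated with 3 nM 6-alpha-fluorotestosterone plus 1.5 nM norgestrel, dosed 24 h. Reporter mRNA quantified by RT-PCR and capillary electrophoresis; gain of signal fitted versus DMSO.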

[8] = tested on: turtle Androgen Receptor (AR), gene 101947425; test: ATG_trAR_XSP2: Attagene TRANS-FACTORIAL Multi-Species (XSP2) HepG2 Assay for turtle Androgen Receptor (AR) (AID 2283815)
In short: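 HepG2 cells transiently transfected with GAL4-UAS reporter units for chimeric NR-Gal4 receptors; 24 h dosing in presence of 3 nM 6-alpha-fluorotestosterone and 1.5 nM norgestrel. Reporter mRNA by RT-PCR and capillary electrophoresis, gain of signal versus DMSO.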

[9] = target: human Androgen Receptor (AR), AR (gene 367) (UniProt P10275); test: ATG_hAR_XSP2: Attagene TRANS-FACTORIAL Multi-Species (XSP2) HepG2 Assay for human Androgen Receptor (AR) (AID 2283820)
human Androgen Receptor (AR), AR (gene 367), sequence (P10275 whole entry, looked up): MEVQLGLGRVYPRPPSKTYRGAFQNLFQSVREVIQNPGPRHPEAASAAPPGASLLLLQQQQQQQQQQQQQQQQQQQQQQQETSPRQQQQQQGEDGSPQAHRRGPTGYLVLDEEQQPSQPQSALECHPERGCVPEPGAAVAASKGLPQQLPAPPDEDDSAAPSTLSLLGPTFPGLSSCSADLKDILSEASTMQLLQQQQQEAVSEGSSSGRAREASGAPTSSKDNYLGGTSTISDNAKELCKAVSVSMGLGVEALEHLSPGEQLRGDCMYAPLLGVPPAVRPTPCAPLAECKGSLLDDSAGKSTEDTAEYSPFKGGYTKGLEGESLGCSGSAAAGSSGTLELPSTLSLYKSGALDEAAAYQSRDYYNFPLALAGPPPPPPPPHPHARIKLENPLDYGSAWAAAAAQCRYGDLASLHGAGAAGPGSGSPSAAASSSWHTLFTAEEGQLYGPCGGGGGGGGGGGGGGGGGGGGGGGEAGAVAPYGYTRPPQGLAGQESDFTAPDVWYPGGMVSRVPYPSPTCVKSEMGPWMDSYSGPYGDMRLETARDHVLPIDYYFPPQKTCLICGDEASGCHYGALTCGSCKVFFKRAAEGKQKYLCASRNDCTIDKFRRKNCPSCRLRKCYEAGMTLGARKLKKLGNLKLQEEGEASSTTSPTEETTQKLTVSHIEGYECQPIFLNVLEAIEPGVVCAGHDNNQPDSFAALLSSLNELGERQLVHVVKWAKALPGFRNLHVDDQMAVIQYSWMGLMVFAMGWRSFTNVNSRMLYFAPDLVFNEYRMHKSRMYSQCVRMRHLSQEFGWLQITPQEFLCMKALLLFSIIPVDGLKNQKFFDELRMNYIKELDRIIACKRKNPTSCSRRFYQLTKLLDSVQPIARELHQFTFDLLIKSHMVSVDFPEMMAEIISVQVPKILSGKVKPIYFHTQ
Procedure: ATG_XSP2_multi-species_TRANS is a cell-based, multiplexed assay created by modifying the existing Attagene TRANS-FACTORIAL system to include a panel of nuclear receptors from some or all the following species: human (Homo sapiens), mouse (Mus musculus), frog (Xenopus laevis), zebrafish (Danio rerio), chicken (Gallus gallus), and turtle (Chrysemys picta). The ECOTOX-FACTORIAL format uses HepG2, a human liver cell line, with measurements taken at 24 hours after chemical dosing in a 24-well plate. Xsp2 included 3 nM 6-alpha-fluorotestosterone and 1.5 nM norgestrel to stimulate the androgen receptor.ATG_hAR_XSP2 is one of 29 assay components measured or calculated from the ATG_XSP2_multi-species_TRANS assay. It is designed to make measurements of mRNA induction, a form of inducible reporter, as detected with fluorescence intensity signals by Reverse transcription polymerase chain reaction (RT-PCR) and Capillary electrophoresis technology.The assay endpoint ATG_hAR_XSP2 was analyzed in the positive analysis fitting direction relative to DMSO as the negative control and baseline of activity. […] Furthermore, this assay endpoint can be referred to as a primary readout, because this assay has produced multiple assay endpoints where this one serves a reporter gene function. […]

[10] = target: Estrogen receptor beta (Homo sapiens) (UniProt Q92731); test: ATG_hERb_XSP2: Attagene TRANS-FACTORIAL Multi-Species (XSP2) HepG2 Assay for human Estrogen Receptor (ERb) (AID 2283813);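 further: actives raise reporter mRNA above DMSO so AC50 reflects agonist induction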
Estrogen receptor beta (Homo sapiens), sequence (Q92731 whole entry, looked up): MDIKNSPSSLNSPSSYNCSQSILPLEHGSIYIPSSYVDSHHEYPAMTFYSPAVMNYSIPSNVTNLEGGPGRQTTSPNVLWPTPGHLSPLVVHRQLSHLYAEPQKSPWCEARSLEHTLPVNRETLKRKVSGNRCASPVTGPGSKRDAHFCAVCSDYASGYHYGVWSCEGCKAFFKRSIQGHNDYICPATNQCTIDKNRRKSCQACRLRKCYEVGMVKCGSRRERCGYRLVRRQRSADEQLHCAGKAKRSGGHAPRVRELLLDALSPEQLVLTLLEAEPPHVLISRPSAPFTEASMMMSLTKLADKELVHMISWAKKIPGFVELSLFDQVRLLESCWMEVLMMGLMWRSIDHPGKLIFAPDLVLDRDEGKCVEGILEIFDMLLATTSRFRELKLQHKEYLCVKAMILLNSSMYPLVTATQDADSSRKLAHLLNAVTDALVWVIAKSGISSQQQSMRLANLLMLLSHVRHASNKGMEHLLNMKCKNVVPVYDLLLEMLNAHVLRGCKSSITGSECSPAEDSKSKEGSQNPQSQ
Procedure: ATG_XSP2_multi-species_TRANS is a cell-based, multiplexed assay created by modifying the existing Attagene TRANS-FACTORIAL system to include a panel of nuclear receptors from some or all the following species: human (Homo sapiens), mouse (Mus musculus), frog (Xenopus laevis), zebrafish (Danio rerio), chicken (Gallus gallus), and turtle (Chrysemys picta). The ECOTOX-FACTORIAL format uses HepG2, a human liver cell line, with measurements taken at 24 hours after chemical dosing in a 24-well plate. Xsp2 included 3 nM 6-alpha-fluorotestosterone and 1.5 nM norgestrel to stimulate the androgen receptor.ATG_hERb_XSP2 is one of 29 assay components measured or calculated from the ATG_XSP2_multi-species_TRANS assay. It is designed to make measurements of mRNA induction, a form of inducible reporter, as detected with fluorescence intensity signals by Reverse transcription polymerase chain reaction (RT-PCR) and Capillary electrophoresis technology.The assay endpoint ATG_hERb_XSP2 was analyzed in the positive analysis fitting direction relative to DMSO as the negative control and baseline of activity. Using a type of inducible reporter, measures of mRNA for gain-of-signal activity can be used to understand the reporter gene at the transcription factor-level as they relate to the gene ER. Furthermore, this assay endpoint can be referred to as a primary readout, because this assay has produced multiple assay endpoints where this one serves a reporter gene function. To generalize the intended target to other relatable targets, this assay endpoint is annotated to the nuclear receptor intended target family, where the subfamily is steroidal.
Human liver HepG2 cells are transiently transfected with multiple reporter transcription units (MRTUs) in 6-well plates using FuGene 6 reagent (Roche; 3 ml FuGene/1 mg DNA). The MRTU constructs are regulated by a cis-regulating element (promoter). […] A major difference between the CIS and TRANS system is that in CIS activities of endogenous TFs are measured, whereas the TRANS assay evaluates changes in activities of exogenous, chimeric NR-Gal4 proteins. […] At the end of 24 hour incubation, total RNA was isolated using TriZol reagent (Invitrogen). The isolated RNA is then reverse-transcribed using oligo(dT) primer and Mo-MLV reverse transcriptase (Invitrogen) with DNAse I (Ambion) treatment for 30 min. The one-tenth of the produced cDNA was amplified by PCR using Taq DNA polymerase (Invitrogen) and two reporter sequence-specific primers. The PCR products were fluorescently labeled by primer extension with 6-arboxyfluorescein (6-FAM) 5'-labeled reporter sequence-specific primer (2 min at 95 C, 20 s at 68 C and 10 min at 72 C) and these products were digested with 5U of HpaI (New England Biolabs) for 2h at 37 C. The fragments were purified using Qiaquick PCR columns (Qiagen), analyzed on an ABI 3130xL genetic analyzer (Applied Biosystems) with peak positions identified by using a set of X-rhodamine (ROX)-labeled MapMarker1000 molecular weight standards (BioVentures). The raw capillary electrophoresis data was processed using Attagraph software (Attagene).

Measured: AC50

CN(C)C(=O)Nc1ccc(Cl)c(Cl)c1
active: [2] 25.1 µM and 18 µM | [4] 32.9 µM and 10.6 µM | [5] 24.9 µM
inactive: [1] | [3] | [5]

CC(C)(c1ccc(O)cc1)c1ccc(O)cc1
active: [2] 0.189 µM | [3] 2.53 µM | [4] 0.501 µM | [5] 2.65 µM
inactive: [1]

CSC(=O)c1cccc2nnsc12
not listed: [8] | [9] | [10]
inactive: all other assays above

CC1(C)C(C=C(Cl)Cl)C1C(=O)OCc1cccc(Oc2ccccc2)c1 (stereo not drawn)
active: [2] 42.3 µM | [4] 4.5 µM | [5] 18.6 µM
inactive: [6] | [8] | [7] | [9]

C=CCOC(Cn1ccnc1)c1ccc(Cl)cc1Cl (stereo not drawn)
not listed: [7] | [8] | [9]
inactive: all other assays above

O=C(c1ccc(O)cc1O)c1ccc(O)cc1O
inactive: [1]
active: [2] 2.86 µM | [10] 1.32 µM | [3] 4.21 µM | [4] 2.81 µM | [5] 1.12 µM | [7] 8.13 µM

CC(=O)S[C@@H]1CC2=CC(=O)CC[C@]2(C)[C@H]2CC[C@@]3(C)[C@@H](CC[C@@]34CCC(=O)O4)[C@H]12
not listed: [7] | [8] | [9]
inactive: all other assays above

N[C@@H](Cc1cc(I)c(Oc2ccc(O)c(I)c2)c(I)c1)C(=O)O
active: [2] 359 nM and 3.85 µM | [3] 5.09 µM | [4] 4.3 µM | [5] 3.71 µM
inactive: [1] | [6] | [8] | [3] | [4] | [5]

CCN(Cc1c(F)cccc1Cl)c1c([N+](=O)[O-])cc(C(F)(F)F)cc1[N+](=O)[O-]
active: [2] 2.15 µM | [3] 6.69 µM | [4] 2.59 µM and 795 nM
inactive: [2] | [10] | [8] | [3] | [7]

CCCCC(CC)COC(=O)c1ccccc1C(=O)O (stereo not drawn)
active: [2] 27.1 µM | [4] 27.2 µM
inactive: [1] | [10] | [5] | [7]

C#C[C@]1(O)CC[C@H]2[C@@H]3CCC4=CC(=O)CC[C@@H]4[C@H]3CC[C@@]21CC
inactive: [1] | [2] | [6] | [8] | [3] | [4] | [5]
active: [2] 0.522 µM | [5] 0.318 µM

Oc1ccc(C(c2ccc(O)cc2)C(Cl)(Cl)Cl)cc1
active: [3] 3.11 µM | [4] 0.11 µM | [5] 0.271 µM
inactive: [1] | [2] | [10] | [6]

CC(C)CCCCCCc1ccc(O)cc1
inactive: [1] | [10] | [5]
active: [2] 0.989 µM | [3] 5.75 µM | [4] 0.829 µM

CCCCC(CC)CN1C(=O)C2C3C=CC(C3)C2C1=O (stereo not drawn)
inactive: [2] | [10] | [6] | [3] | [4] | [5]
